PubChem BioAssay AID777 (Sanford-Burnham Center for Chemical Genomics, 2007)
About 19,000 (20%) of roughly 96,000 compounds were called active.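 Rule for the calls: active = blocking of liver enzyme CYP2C9 beyond about 50% at 5 µM (limit read from the data); inactive = the rest.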 Not all results are given here.

Target: Cytochrome P450 2C9 (Homo sapiens) (UniProt P11712)
Test: blockers of cytochrome P450 2C9 activity – biochemical, luminescence, ADME assay, primary screen (AID 777)
Details: CYP2C9 Supersomes, luciferin-H conversion, at 5 µM, active compounds read high

Chain of Cytochrome P450 2C9 (Homo sapiens) (P11712 whole entry, looked up): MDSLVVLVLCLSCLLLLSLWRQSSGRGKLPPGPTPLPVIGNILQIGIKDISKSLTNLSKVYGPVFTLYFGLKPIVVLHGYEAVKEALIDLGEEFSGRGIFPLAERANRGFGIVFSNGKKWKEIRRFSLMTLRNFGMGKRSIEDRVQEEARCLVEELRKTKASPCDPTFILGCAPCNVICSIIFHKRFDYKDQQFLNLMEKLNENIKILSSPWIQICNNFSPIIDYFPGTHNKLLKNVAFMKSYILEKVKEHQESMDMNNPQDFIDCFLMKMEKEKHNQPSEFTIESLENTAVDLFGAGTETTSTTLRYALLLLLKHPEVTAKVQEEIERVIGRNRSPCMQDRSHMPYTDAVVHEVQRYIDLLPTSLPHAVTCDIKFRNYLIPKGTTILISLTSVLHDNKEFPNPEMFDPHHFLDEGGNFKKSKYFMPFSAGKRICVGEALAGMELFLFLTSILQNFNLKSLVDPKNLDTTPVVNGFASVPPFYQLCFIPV

inhibition, active:
CCOC(=O)c1sc2nc(CSCC(=O)OCc3ccc(C(=O)OC)o3)[nH]c(=O)c2c1C 54.4%
CN1CCN(S(=O)(=O)c2ccc(NC(=O)C3CCCO3)cc2)CC1 (centres undefined) 60%
COc1ccc(CC(=O)Nc2ccc3c(c2)CCC3)cc1S(=O)(=O)N1CCOCC1 59.8%
CCCCN(C)C(=O)c1ccc2c(c1)N(CC)C(=O)c1ccccc1S2(=O)=O 72.4%
O=C(CCc1ccc(S(=O)(=O)NC2CCCCC2)cc1)NCc1ccccc1 86.2%
CCOc1ccc(Nc2nc(Cc3nnc(SCC(=O)c4ccc(C)cc4)o3)cs2)cc1 83.7%
COc1ccc(C2Nc3ccccc3C(=O)N2Cc2ccccc2)cc1Cn1nnc2ccccc21 (centres undefined) 93.5%
Cn1c(CNc2nc(-c3ccccc3)cs2)nnc1SCC(=O)c1ccccc1 65.7%
O=C(Cn1nnc(-c2ccccc2)n1)NCc1ccc2c(c1)OCO2 50.4%
C=CCn1c(N)c(S(=O)(=O)c2cccs2)c2nc3ccccc3nc21 86.3%
c1ccc2c(NCC3CCCO3)nc(-c3ccncc3)nc2c1 (centres undefined) 83%
Fc1ccc(Cn2nnnc2C(c2cccs2)N2CCCCCC2)cc1 (centres undefined) 83.4%
Clc1ccc(-c2nnc(-c3ccccc3)nc2N2CCSCC2)cc1 59.2%
COc1ccc(S(=O)(=O)Nc2ccc(F)cc2)c(C)c1C 66.9%
COc1ccc(-c2c(C(C)=O)c(C)nc3sc4c(=O)n(-c5ccc(C)cc5)nnc4c23)cc1 85.6%
O=c1c2c(nc3n1CCCCC3)sc1c(O)cccc12 70.6%
Cc1noc(C)c1S(=O)(=O)N(CC(=O)NCc1ccc(Cl)cc1)c1ccc2c(c1)OCO2 68.9%

inhibition, inactive:
N#Cc1ccc(-c2ccc(F)cc2)nc1Sc1ccccc1 13.2%
O=C(NCCCCc1ccccc1)C1CC(c2ccc([N+](=O)[O-])cc2)=NO1 (centres undefined) 14.2%
COC(=O)c1ccc2c(=O)n(CC3CCCO3)c(=S)[nH]c2c1 (centres undefined) 6.5%
Cc1cc(OCCOc2cccc3cccnc23)c(C)cc1Cl -170%
CC(C)C(=O)Nc1c(C(=O)c2ccc(F)cc2)oc2ccccc12 -0.2%
O=C(C1CC1)N1CCN=C1SCc1ccc(Cl)cc1 21.3%
CCC(=O)Nc1ccc(C(=O)CSc2nnc(CNc3ccc(Cl)cc3)o2)cc1OC -44.6%
CC(C)c1cc(C(=O)O)on1 -15.7%
Cc1cccc(N2CCN(Cc3c(C)n(C)n(-c4ccccc4)c3=O)CC2)c1C -16.5%
O=C(CSc1nnc(-c2c[nH]c3ccccc23)o1)c1ccccc1 18.1%
CC1(C)Cc2ccccc2-c2nc(CN3CCOCC3)[nH]c(=O)c21 15.5%
O=C(CCN1C(=O)c2ccccc2C1=O)NCCN1CCOCC1 -18.8%
Cc1cccc(N2C(=O)SC(N(CC(=O)O)c3cccc(C)c3)C2=O)c1 (centres undefined) 30.8%
CCN1CCN(C(=O)CN(C)S(=O)(=O)c2ccc(OC)cc2)CC1 -20.1%
Cc1ccc2cc(C#N)c(SCC(=O)NCC3CCCO3)nc2c1C (centres undefined) -3.8%
CC1=CC(=O)C=CC1(C)C(Cl)(Cl)Cl (centres undefined) -5.7%
COc1ccc(NC(=O)NC2CC3CCCC(C2)N3Cc2ccccc2)cc1 (centres undefined) -6.4%
CC1CC(C)CN(CC(=O)Nc2ccc(S(N)(=O)=O)cc2)C1 (centres undefined) 15.7%
Cc1cc(C)cc(N(C(C)C(=O)Nc2c(C)n(C)n(-c3ccccc3)c2=O)S(C)(=O)=O)c1 (centres undefined) 16.6%
O=C(Nc1ccc(-c2nnc(-c3ccccc3)o2)cc1)C1CCCO1 (centres undefined) -11.1%
COc1ccc(OCCCC(=O)Oc2ccc(OC)cc2)cc1 11.2%
COCCCNC(NC(=O)c1ccc(C)cc1)C(Cl)(Cl)Cl (centres undefined) 4.7%
COc1ccc(S(=O)(=O)N2CCCC(C(=O)N3CCN(C)CC3)C2)cc1C (centres undefined) -24%
COc1ccc(C(=O)NCc2cn3ccccc3n2)cc1 2.4%
Cc1csc(=NC(=O)c2ccccc2)n1CCO 32.3%
COc1cc2[nH]c(=O)n(CCC(=O)NC3CCN(Cc4ccccc4)CC3)c(=O)c2cc1OC -15.4%
O=C(NC1CCCCC1)N1CCc2[nH]c3ccccc3c2C1 27.9%
CCOC(=O)COc1ccc(Cl)cc1C1NC(=O)NC(C)=C1C(C)=O (centres undefined) 44.9%
Cc1nnc(SCC(=O)Nn2cnnc2)s1 29.8%
Cn1c(=O)[nH]c(=O)c2c1nc(CN(Cc1ccccc1)Cc1ccccc1)n2CCN1CCOCC1 7.6%
CCn1nnc(NC(=O)c2c(OC)cccc2OC)n1 -11.4%
Cc1nonc1NC(=O)c1ccccc1Br -27.2%
COc1cccc(NC(=O)CN(C)S(=O)(=O)c2ccc(C)cc2)c1 19%
CCn1c(SCCC(C)C)nnc1-c1c[nH]c2ccccc12 1.7%
COc1ccc([N+](=O)[O-])cc1C1NN=C(c2cccc3ccccc23)S1 (centres undefined) -70.8%
Fc1ccc(Br)cc1/C=N/n1cnnc1 6.6%
COc1ccc(OC)c(NC(=O)Cn2c(=O)oc3ccccc32)c1 26.9%
CCCOC(=O)C1=C(C)NC2=C(C(=O)C(C(=O)OC)C(C)C2)C1c1ccc(N(C)C)cc1 (centres undefined) 18.1%
c1ccc(COc2nsnc2N2CCOCC2)cc1 30.3%
O=C(Nc1nnc(CCc2ccccc2)s1)C1CCCO1 (centres undefined) 16.3%
COc1ccc(NC2CC(=O)N(C)C2=O)cc1 (centres undefined) 1.8%
CCOC(=O)c1sc2nc(SC)nc(-c3ccccc3)c2c1N 13.3%
COc1ccc(C(=O)N2CCC(C(=O)Nc3cccc(C)c3)CC2)cc1OC 8.3%
CCOC(=O)N1CCN(C(=O)COc2ccc(Br)cc2)CC1 -4.3%
Cc1ccsc1-c1nc(CSCC(=O)NCCN2CCCC2)c(C)o1 7.3%
COc1ccccc1NC(=O)/C=C/C(N)=O -19.3%
Cc1ccc(Cc2c(C)nc3nc(SCC(=O)NCCN4CCOCC4)nn3c2C)cc1 9%
O=S(=O)(NCc1cccnc1)c1ccc(Br)s1 14.7%
O=C(CCc1ccccc1)Nc1cccc(-c2nnc(-c3ccco3)o2)c1 19.3%
O=C(Nc1ccc(Sc2ccc(Br)cc2)cc1)c1ccco1 3.3%
O=C(Nc1ccc(Cl)c(Cl)c1)N1CC=C(c2ccccc2)CC1 46.1%
O=C(O)CN1C(=O)CC(Cc2ccccc2)C1=O (centres undefined) 7.4%
COc1ccc(-c2csc(N3CCN(Cc4ccc5c(c4)OCO5)CC3)n2)cc1 -14.4%
Cc1ccc(-c2csc(NC(=O)Cc3cccs3)n2)cc1C 26.9%
N#C/C(=C\c1ccccc1)c1n[nH]c(Cn2cncn2)n1 27%
CC(=O)c1cnn(-c2cc(Oc3ccc(F)cc3)ncn2)c1C 42.5%
COc1cccc(OCCOc2cccc(/C=N/n3cnnc3)c2)c1 40%
COC(=O)c1cc(NC(=O)CC2C(=O)NCCN2C(=O)c2ccc(F)cc2)cc(C(=O)OC)c1 (centres undefined) 46.6%
Cc1cc(C(=O)Nc2c(C)nn(Cc3ccccc3)c2C)on1 22.4%
CCC(C)(C)NC(=O)C(c1cccn1C)N(Cc1ccc(C)cc1)C(=O)Cn1nnc2ccccc21 (centres undefined) 28.4%
CCOc1[nH]n(-c2ccc(Cl)cc2)c(=O)c1C=Nc1ccc(O)cc1 37%
CCCC(=O)Nc1nnc(CC(=O)OCC)s1 -12.8%
COc1ccc(-c2nn3c(-c4ccccc4)nnc3s2)cc1OC 6.9%
O=C(O)CCC(=O)N(Cc1cccs1)Cc1cccs1 31.5%
CCCOC(=O)Nc1ccccc1C(N)=O -7.2%
O=C(NCc1ccccn1)c1cc(-c2ccccc2Cl)on1 -163%
CCn1c(SCC(=O)Nc2ccc(S(=O)(=O)Nc3onc(C)c3C)cc2)nnc1-c1ccccc1 18.2%
CCc1c(C)sc(NC(=O)c2ccc(Br)o2)c1C(=O)OC -40.5%
COC(=O)c1ccc(NC(=O)C(C)N2C(=O)c3ccccc3C2=O)cc1 (centres undefined) 26.7%
C=CCNc1ncnc2ccc(Br)cc12 -10.3%
O=C1COc2ccc(NC(=O)N3CCN(c4ccc(F)cc4)CC3)cc2N1 19.5%
Cc1cccc(-n2ncc(C#N)c2-n2cccc2)c1 39.8%
COC(=O)Nc1ccc(S(=O)(=O)N2CCN(CCN3C(=O)C4C5C=CC(C5)C4C3=O)CC2)cc1 (centres undefined) 19.6%
COc1ccccc1NC(=O)c1ccc(C)s1 -248%
CC(Oc1ccc(Cl)cc1)C(=O)OCC(=O)Nc1ncc(Cl)cc1Cl (centres undefined) -20.7%
CC(CO)N1CCS(=O)(=O)CC1 (centres undefined) -5.6%
COc1nc(N=C(N)N)nc2c(C)cccc12 -9.5%
Cc1ccccc1NC(=O)NCc1ccco1 -34.3%
O=C(c1cccc(N2CCCC2=O)c1)N1CCOCC1 5.6%
Cc1ccc2nc(NC(=O)C3CCN(S(=O)(=O)c4ccc5c(c4)oc(=O)n5C)CC3)sc2c1 -47.7%
COc1ccc(OC)c(C2N(c3ccccn3)C(=O)C3CCCN32)c1 (centres undefined) 10.9%
C=CCn1c(CSc2nc3ccccc3s2)nnc1SCC(=O)NCc1ccco1 24.7%
